A selection: hits, their analogues and other compounds. The true share with any hit is near 2.4%.
POLH inh: qHTS for Inhibitors of Polymerase Eta; DNA polymerase eta (Homo sapiens), Q9Y253; Potency, µM (doses to about 114 µM), for inactives: at the top dose activity change, negative = inhibition, actives largely listed as inhibitors; recombinant Pol eta, fluorescent DNA replication assay; AID 588591, 2011; actives 1.2% (n = 390,000); further: on the % scale 0 is the no-effect control and ±100 the full control effect
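Pol eta at 10 nM preincubated with compounds 15 min at room temperature; reaction started with fluorescent substrate (50 nM final) and read kinetically at 0 and 10 min.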
POLI inh: qHTS for Inhibitors of Polymerase Iota; DNA polymerase iota (Homo sapiens), Q9UNA4; Pol iota fluorescent replication assay, 10 min; Potency, µM (doses to about 115 µM), inactives show at the highest dose activity, negative = inhibition, actives largely listed as inhibitors; actives 1% (n = 390,000); AID 588590, 2011
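Fluorescent replication assay read twice, at 0 min and 10 min after adding 50 nM (final) substrate. Enzyme (10 nM) and compounds were first incubated 15 min at room temperature; enzyme-free buffer wells were negative controls.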
Pol beta inh: qHTS Assay for Inhibitors of DNA Polymerase Beta; P06746; Pol beta primer extension/strand displacement, fluorescence kinetic; Potency, µM (series often up to 114 µM), without a hit: at the top dose activity change, negative = inhibition, most hits filed as inhibitors; actives 1.3% (n = 340,000); AID 485314, 2010; further: on the % scale 0 is the no-effect control and ±100 the full control effect
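Human Pol beta at 10 nM; strand-displacement substrate 50 nM final. Compound exposure 15 min at room temperature before start, reaction 10 min at room temperature.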
Tb PGK inh: qHTS Assay to Find Inhibitors of Phosphoglycerate Kinase. Potency, µM (top dose mostly 57.5 µM), for inactives: top-dose activity change, negative = inhibition, actives largely listed as inhibitors. actives 0.043% (n = 380,000). PGK/GAPDH coupled, Kinase-Glo luminescence, 60 min. Phosphoglycerate kinase, glycosomal (Trypanosoma brucei brucei), P07378. AID 602233, 2012; further: on the % scale 0 is the no-effect control and ±100 the full control effect; nearly all actives have a fitted effect of over 60% in size
Target sequence (P07378 whole entry, looked up): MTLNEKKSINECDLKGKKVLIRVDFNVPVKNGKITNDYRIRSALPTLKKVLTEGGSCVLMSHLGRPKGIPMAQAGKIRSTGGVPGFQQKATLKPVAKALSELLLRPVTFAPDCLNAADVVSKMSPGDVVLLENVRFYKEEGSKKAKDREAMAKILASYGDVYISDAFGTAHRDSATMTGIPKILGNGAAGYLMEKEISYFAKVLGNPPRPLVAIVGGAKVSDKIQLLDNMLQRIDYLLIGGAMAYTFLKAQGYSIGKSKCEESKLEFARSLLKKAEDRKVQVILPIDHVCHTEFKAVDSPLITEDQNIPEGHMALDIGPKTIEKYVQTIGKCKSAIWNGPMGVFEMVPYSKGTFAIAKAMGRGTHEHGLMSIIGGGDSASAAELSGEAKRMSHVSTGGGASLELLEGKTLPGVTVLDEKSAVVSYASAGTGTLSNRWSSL
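Luminescent ATP detection (Kinase-Glo Plus) follows a 60-minute room-temperature incubation, with wells lacking PGK as controls. Buffer: 100 mM TEA (pH 7.6), 5 mM MgCl2, 0.01% Tween-20. Coupling enzyme GAPDH (100 nM final) supplies unstable 1,3-BPG in-well.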
FEN1 inh: qHTS Assay for the Inhibitors of Human Flap endonuclease 1 (FEN1). P39748. Recombinant FEN1 flap cleavage, fluorescence, 15 min. Potency, µM (doses to about 114 µM), for inactives: top-dose activity change, negative = inhibition, most hits filed as inhibitors. actives 0.35% (n = 390,000). AID 588795, 2011; further: on the % scale 0 is the no-effect control and ±100 the full control effect; nearly all actives have a fitted effect of over 65% in size
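Recombinant FEN1 (10 nM) was preincubated with pin-transferred compounds for 15 min at room temperature, then flap DNA substrate (50 nM final) was added. Plates were read at 0 and 15 min, and normalized concentration–response data were fitted to a four-parameter Hill equation.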
POLK inh: qHTS for Inhibitors of Polymerase Kappa; DNA polymerase kappa (Homo sapiens), Q9UBT6; purified Pol kappa, fluorescent DNA synthesis assay, 10 min; Potency, µM (highest dose often 107 µM), for inactives: at the highest dose activity, negative = inhibition, usual class: inhibitors; actives 0.53% (n = 400,000); AID 588579, 2011; further: on the % scale 0 is the no-effect control and ±100 the full control effect
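50 nM final substrate added after 15 min RT preincubation of 10 nM Pol kappa with compound; fluorescence read at 0 and 10 min.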
Active calls of the source: *; i = inactive; ? = inconclusive; / = no result given; [ ] = remark or other dose. The call rests on the fitted dose curve; in most records, active means well fitted curve in the direction sought with a large enough effect; inconclusive means small, poorly fitted or top-dose-only effect, or another doubt; inactive means no such curve, though single readings can be large; an effect the other way counts as inactive or inconclusive. Potency means the concentration at half of the fitted maximal effect.

SMILES	POLH inh	POLI inh	Pol beta inh	Tb PGK inh	FEN1 inh	POLK inh
COc1ccc(-c2nc3ccc(C)cn3c2NCc2ccccc2)cc1SC1CCCCC1	45µM*	22µM*	/	i	5%	10%
Cc1cc(C)cc(NC(=O)c2ccc(Cn3nc(C)c(Cl)c3C)o2)c1	-15%	6%	-20%	-3%	-24%	-5%
CCn1c(SCC(=O)N/N=C/C=C/c2ccco2)nnc1-c1ccc(OC)cc1	-6%	-10%	25µM*	-2%	0%	-10%
CCOC(=O)NNc1ccc2nonc2c1[N+](=O)[O-]	10µM*	10µM*	45µM*	?	40µM*	?
COc1ccc2c(c1OC)C(=O)N1c3ccccc3C(=O)N(Cc3ccco3)C21 (configuration not stated)	/	-3%	/	/	-1%	4%
CCN=C1SC(C(=O)Nc2cc(Cl)cc(Cl)c2)CC(=O)N1CC (configuration not stated)	-2%	116%	-23%	8%	5%	-2%
O=C(O)c1cccc(N2C(=O)c3ccc(Oc4ccc(Cl)cc4)cc3C2=O)c1	0%	56%	89µM*	-5%	-30%	-26%
COc1ccc(-c2[nH]c(-c3ccc(C)cc3)nc2SCC(=O)NCc2ccco2)cc1OC	-5%	-11%	79µM*	-5%	19%	6%
O=c1c(-c2ccc(Cl)cc2)nc2cnc(N3CCOCC3)nc2n1-c1ccccc1	/	/	/	/	/	2%[60.1 µM]
O=C(Cc1ccccc1)c1ccc(O)cc1O	-17%	5%	/	-3%	-5%	-5%
CCOC(=O)N1CCC(N2Cc3cccc(C(=O)NCc4ccc5c(c4)OCO5)c3C2=O)CC1	?	45µM*	25µM*	-10%	3%	-51%
Cc1cc2c(C)nc(N/N=C/c3ccc(F)cc3)nc2o1	-19%	-18%	?	i	6%	-7%
O=C1c2c(O)cc(O)cc2O[C@H](c2ccc(O)cc2)[C@H]1O	-12%	-15%	/	0%	10%	8%
O=C(CN1C(=O)c2ccccc2S1(=O)=O)NCCSCc1ccco1	-1%	100µM*	5%	i	13%	-25%
Cc1cc(C)c(S(=O)(=O)NCC(c2ccc(N(C)C)cc2)N2CCc3ccccc32)c(C)c1 (configuration not stated)	-16%	?	?	-4%	-2%	-2%[60.1 µM]
CC(C)C1=CC2=CC[C@@H]3[C@@](C)(C(=O)O)CCC[C@]3(C)C2CC1 (some centres not stated)	/	/	/	/	/	-9%[19.4 µM]
Cc1ccc(NC(=O)C2CCN(S(=O)(=O)c3ccc4c(c3)NC(=O)C(C)S4)CC2)c(Cl)c1 (configuration not stated)	-17%	16µM*	?	-1%	4%	-14%
CC(=O)Nc1ccc2nc(NC(=O)COc3ccccc3C)sc2c1	-17%	73%	-27%	-1%	-10%	-1%
CC(=O)Nc1ccc(NC(=O)CCc2nc3sc4c(c3c(=O)[nH]2)CCCC4)cc1	?	40µM*	/	i	9%	-43%
COC(=O)c1sc(-c2ccc(C(C)(C)C)cc2)cc1NC(=O)CSCC(=O)O	89µM*	79µM*	-7%	-12%	-4%	9%
COc1cc2sc3cc(NCC[C@@H]4CCCN4C)ccc3c(=O)c2cc1OC	?	?	/	3%	22µM*	?
Cc1cc(C(=O)CSc2nc3ccc(Cl)cc3[nH]2)c(C)n1Cc1ccco1	-1%	22µM*	/	1%	2%	?
Cc1c(Cl)cccc1NC(=O)CCS(=O)(=O)c1ccc(Br)s1	-7%	-16%	50µM*	1%	20%	?
Cc1ccc(C)c(C(=O)CSc2nc3cc(C(=O)NC4CCCC4)ccc3c(=O)n2CC2CCCO2)c1 (configuration not stated)	-15%	2%	0%	-3%	-3%	-11%

Screening results as filed in PubChem BioAssay.
